In general, inhibition refers to the change of the read-out against control, counted positive when it falls.

The nature of assay [1]: blockers of polyQ-driven CASP3 activation – cell-based (AID 1583). The following applies: polyglutamine-induced caspase-3 activation, cell assay; stronger effect = higher value;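 tested at 10 µM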.
Assay [2] can be described thus: yeast 75Q aggregation reduction – 75Q-TubU reporter (AID 1593). Particulars: Yeast 75Q polyglutamine aggregation reporter.
Assay [3] in a line: restoration of touch response, mutant HTT neurons – whole organism, C. elegans mechanosensory neurons, N-terminal huntingtin (AID 1599). The following applies: C. elegans polyQ-huntingtin mechanosensory neurons, stronger effect = higher value.
The nature of assay [4]: blockers of cytochrome c efflux from mitochondria – biochemical, purified mitochondria (AID 1603).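 Note: mouse liver mitochondria challenged with calcium chloride; signal normalized to the plate average as 100%.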 Particulars: stronger effect = lower value.
A short description of assay [5]: polyglutamine aggregate formation blockers (AID 1604). Particulars: polyglutamine-induced protein aggregation inhibition assay; stronger effect = higher value; tested at 2.5 µM.
Assay [6] can be described thus: Wnt pathway potentiators raising nuclear beta-catenin – imaging, WNT3A-conditioned medium, mouse C2C12, NPC library, primary screen (AID 1117326). The following applies: stronger effect = higher value.
Assay [7] in a line: stimulators of insulin release from INS-1E, primary screen, cell-based, 5 mM glucose, NPC library (AID 1117329;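 active = compound raises insulin release from rat beta cells at 5 mM glucose, no numeric limit stated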). The following applies: rat INS-1E insulin secretion, at 10 µM, stronger effect = higher value.
Assay [8] in a line: growth inhibition of GSK3B-pretreated HCT116 cells – cell-based, CellTiter-Glo, 0.2 to 20 µM (AID 1117336;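 active = compounds lowering colon cancer cell viability after pretreatment blocking the GSK3B kinase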). The following applies: HCT116 viability after GSK3B inhibitor, at 20 µM, stronger effect = higher value.
Assay [9] can be described thus: inhibition of endothelial tube formation, primary screen, imaging, VEGF stimulated, CD31 staining, tube area, NPC library (AID 1117340;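 active = compound that reduces growth-factor-driven endothelial tube area in a mixed cell culture, no cutoff stated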). The following applies: VEGF-stimulated ADSC/ECFC co-culture, at 10 µM, stronger effect = higher value.
Assay [10] is described as follows: GLP1 release stimulators, primary, NCI-H716, NPC library (AID 1117341;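 active = compound raises GLP1 secretion from the human gut endocrine cells, with no numeric limit stated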). The following applies: NCI-H716 cells, at 10 µM, stronger effect = higher value.
A short description of assay [11]: HCT116 colon cancer cell growth inhibition, primary screen, CellTiter-Glo luminescence, NPC library (AID 1117342;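 active = compounds that lower survival of HCT116 colon cancer cells in the luminescence readout, no numeric limit stated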). Particulars: at 20 µM (top of the series).
Assay [12] in a line: reduced SW480 viability measured with CellTiter-Glo, NPC library, primary (AID 1117343;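 active = compounds that lower viability of the colon cancer cells in the luminescence readout, with no numeric limit stated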). Particulars: CellTiter-Glo luminescence; at 20 µM (top of the series). In general terms: Cellular ATP, detected with luciferase, serves as a proxy for viable cell number.
Assay [13] can be described thus: NPC library primary testing for decreased DLD-1 cell viability via CellTiter-Glo (AID 1117346;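 active = compounds that lower survival of DLD-1 colon cancer cells in the luminescence readout, no cutoff given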). Particulars: DLD-1 viability, CellTiter-Glo luminescence; at 20 µM (top of the series).
The target in assay [14] is 6-phosphogluconate dehydrogenase, decarboxylating (Homo sapiens) (UniProt P52209). Briefly: inhibition of human phosphogluconate dehydrogenase – biochemical, recombinant enzyme, NADPH absorbance, primary screen (AID 1159550;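 active = at least 20% inhibition of 6-phosphogluconate dehydrogenase activity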). The following applies: recombinant 6PGD, NADPH absorbance 341 nm; at 10 µM; stronger effect = higher value.
The nature of assay [15]: EMT-state selective cytotoxicity in co-culture – imaging, PC-3E GFP, TEM4-18 mCherry, primary screen (AID 1345086;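 active = compounds killing one labelled cell type while sparing the other, by normalised counts and ratio limits, not self-fluorescent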;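 for all read-outs here: cells exposed to compound for 72 h before imaging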;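 for red/green cell ratio (normalised): normalised mesenchymal count divided by normalised epithelial count so high means epithelial killing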). Particulars: PC-3E GFP / TEM4-18 mCherry co-culture, imaging cell counts, at 1 µM; for red/green cell ratio (normalised): actives lie on both sides, counts scaled to control wells, 1 = unselective.
A short description of assay [16]: MELAS cybrid and Rieske KO viability enhancers – cell-based, MELAS cybrids, Rieske KO mouse fibroblasts, CellTiter-Glo, primary screen (AID 1508586;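 active = mean z-score across replicates of 1.96 or higher in either the MELAS or the Rieske mutant cell line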;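 note: z relative to plate mean and SD of compound and empty wells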). Particulars: low glucose.
In assay [17] the target is NAD(+) hydrolase SARM1 (Homo sapiens) (UniProt Q6SZW1). Briefly: blocking NAD cleavage by SARM1 SAM-TIR – cell lysate, NAD-Glo luminescence (AID 1508614;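 active = compound whose remaining NAD level is above about 45 nM, limit read from the data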;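 note: higher remaining NAD means stronger inhibition of SARM1 NADase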). The following applies: SAM-TIR HEK293T lysate NADase, at 1 µM, stronger effect = higher value.
Assay [18] addresses Mitogen-activated protein kinase 7 (Homo sapiens) (UniProt Q13164). In words: Gal4-ERK5 driven luciferase induction – cell-based, HTS, primary screen (AID 1508626;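 active = luciferase signal above three times the same-plate solvent-only control wells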;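 note: luciferase driven by Gal4-ERK5 fusion binding five Gal4 sites before minimal TATA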). The following applies: HeLa Gal4-ERK5 transactivation, 18 h, at 5 µM, stronger effect = higher value.
A short description of assay [19]: growth inhibition, single agents and combos, ICB984, cell-based, cisplatin or BGB combos, synergistic combos for chromothripsis tumors (AID 1671451; call rule not given here;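 note: cells exposed for 96 hours before readout; 0% = vehicle DMSO and 100% = killing by high DMSO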). The following applies: ICB984 medulloblastoma cells, drug combinations, stronger effect = higher value.
Where [20] appears, read: measured here: epithelial PC-3E GFP cell survival.
Setting [21] is: measured here: mesenchymal TEM4-18 mCherry cell survival.
Setting [22] is: MELAS cybrid survival, CellTiter-Glo 48 h, stronger effect = higher value.
Where [23] appears, read: Rieske KO mouse fibroblast survival, CellTiter-Glo 72 h.

Where “and” joins values, the source holds several entries; their conditions need not be identical. Equal values may be shown once. For some of these results: Results with a measured potency or affinity are listed apart. Calls of active or inactive are those of the source. Cut-off read from the data, not from the text of the source, unless noted: active = nuclear beta-catenin stimulation mostly above about 4.2% (no sharp cut-off); inactive = mostly below about 10%.

6-phosphogluconate dehydrogenase, decarboxylating (Homo sapiens), sequence (P52209 whole entry, looked up): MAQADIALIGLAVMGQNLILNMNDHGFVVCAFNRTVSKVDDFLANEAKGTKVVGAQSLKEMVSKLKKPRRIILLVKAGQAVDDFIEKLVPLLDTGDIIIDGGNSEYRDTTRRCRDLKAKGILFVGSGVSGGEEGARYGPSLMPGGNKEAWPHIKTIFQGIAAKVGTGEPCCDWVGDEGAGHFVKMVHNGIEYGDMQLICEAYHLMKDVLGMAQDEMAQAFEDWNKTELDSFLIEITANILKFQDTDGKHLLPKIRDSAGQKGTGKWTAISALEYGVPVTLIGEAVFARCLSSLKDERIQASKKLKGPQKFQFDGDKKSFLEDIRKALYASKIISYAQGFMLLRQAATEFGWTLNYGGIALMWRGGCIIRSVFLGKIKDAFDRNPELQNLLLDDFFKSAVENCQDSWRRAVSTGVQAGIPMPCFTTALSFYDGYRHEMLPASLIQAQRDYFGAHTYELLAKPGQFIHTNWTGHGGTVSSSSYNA
Mitogen-activated protein kinase 7 (Homo sapiens), sequence (Q13164 whole entry, looked up, the tested form may be a part): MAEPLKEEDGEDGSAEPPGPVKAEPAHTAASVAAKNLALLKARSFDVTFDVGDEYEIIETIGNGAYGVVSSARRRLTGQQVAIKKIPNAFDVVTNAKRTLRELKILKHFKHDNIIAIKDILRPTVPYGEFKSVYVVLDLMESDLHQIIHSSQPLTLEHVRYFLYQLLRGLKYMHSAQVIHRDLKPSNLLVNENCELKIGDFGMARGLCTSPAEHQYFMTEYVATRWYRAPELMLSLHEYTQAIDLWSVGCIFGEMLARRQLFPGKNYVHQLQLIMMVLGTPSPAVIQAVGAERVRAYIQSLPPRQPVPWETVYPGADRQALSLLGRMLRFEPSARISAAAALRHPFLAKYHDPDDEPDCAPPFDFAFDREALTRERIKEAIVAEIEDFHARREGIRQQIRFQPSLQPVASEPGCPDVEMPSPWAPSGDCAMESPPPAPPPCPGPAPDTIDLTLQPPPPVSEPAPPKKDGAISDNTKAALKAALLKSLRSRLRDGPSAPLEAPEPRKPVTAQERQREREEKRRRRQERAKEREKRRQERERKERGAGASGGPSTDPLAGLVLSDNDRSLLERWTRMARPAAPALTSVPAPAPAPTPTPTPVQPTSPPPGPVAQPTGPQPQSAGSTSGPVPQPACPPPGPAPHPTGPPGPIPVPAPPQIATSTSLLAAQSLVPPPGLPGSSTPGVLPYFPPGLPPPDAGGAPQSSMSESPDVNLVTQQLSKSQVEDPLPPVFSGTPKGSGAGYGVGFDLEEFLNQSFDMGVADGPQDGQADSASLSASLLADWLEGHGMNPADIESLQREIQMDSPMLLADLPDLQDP
NAD(+) hydrolase SARM1 (Homo sapiens), sequence (Q6SZW1 whole entry, looked up, the tested form may be a part): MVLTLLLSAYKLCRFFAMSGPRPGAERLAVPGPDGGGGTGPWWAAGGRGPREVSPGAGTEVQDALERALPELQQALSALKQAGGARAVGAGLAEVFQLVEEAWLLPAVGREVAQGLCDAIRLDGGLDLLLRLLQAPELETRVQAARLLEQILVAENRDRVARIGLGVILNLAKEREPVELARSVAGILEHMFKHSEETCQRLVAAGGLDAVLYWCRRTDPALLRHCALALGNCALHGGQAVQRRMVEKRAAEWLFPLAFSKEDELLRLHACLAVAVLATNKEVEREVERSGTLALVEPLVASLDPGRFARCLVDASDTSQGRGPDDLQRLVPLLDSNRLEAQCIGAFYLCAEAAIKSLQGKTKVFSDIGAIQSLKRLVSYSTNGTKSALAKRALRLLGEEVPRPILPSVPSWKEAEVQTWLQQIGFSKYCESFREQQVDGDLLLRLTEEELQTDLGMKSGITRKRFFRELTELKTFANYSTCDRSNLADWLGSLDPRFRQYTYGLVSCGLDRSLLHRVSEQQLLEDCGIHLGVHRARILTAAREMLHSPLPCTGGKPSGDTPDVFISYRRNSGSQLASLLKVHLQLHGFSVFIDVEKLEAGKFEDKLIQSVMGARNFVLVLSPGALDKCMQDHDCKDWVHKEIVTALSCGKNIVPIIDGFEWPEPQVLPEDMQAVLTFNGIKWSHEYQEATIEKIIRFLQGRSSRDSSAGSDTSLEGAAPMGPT

Take `Nc1nc2c(ncn2COCCO)c(=O)[nH]1`: the inhibition in assay [1] is 6.39%; in [14], 18.2% (inactive); in assay [19] (BGB IC20 combo, at 0.005 µM), 14.3% and 0.139%; in assay [19] (BGB IC40 combo, at 0.005 µM), -30.6% and -19%; in assay [19] (BGB IC40 combo, at 0.05 µM), -33.3% and -34.4%; in [19] (at 0.5 µM) it was -25.4% (inactive) and -25.1% (inactive). The inhibition in assay [19] (cisplatin combo, at 0.05 µM) is -37% and -39.3%; in [19] (cisplatin combo, at 0.5 µM) it was -27.7% and -16.9%; in assay [19] (cisplatin combo, at 5 µM) it was -26.2% and -27.5%; in assay [19] (measured here: 5 uM single agent, at 5 µM) it was -25.9% and 2.01%. The compound further displayed a score in assay [2] of 1.1. This compound also showed a rescue above control in assay [3] of 0.24. Further, in [4], the cytochrome c release ratio stood at 1.05. Moreover, the inhibition of aggregation in assay [5] worked out at 51.5%. For the same compound, the nuclear beta-catenin stimulation was 3% (inactive) in assay [6] (at 10 µM) and -1% in [6] (stimulation, at 2 µM). Besides, the insulin secretion stimulation in [7] was 0.5% (inactive). The viability decrease in assay [8] was -0.3% (inactive). In assay [9], the tube area decrease was 8.6% (inactive). Further, the GLP1 secretion stimulation in assay [10] was -0.5% (inactive). The inhibition of viability in [11] was -3.47% (inactive). The viability decrease (inhibition) is 23.2% (inactive) in assay [12] and -16.2% (inactive) in [13]. Besides, the red/green cell ratio (normalised) in assay [15] is 1.25 (inactive). In addition, the normalised cell number in [15] (setting [20]) was found to be 1.01; in [15] (setting [21]), 1.26. In addition, the z-score in assay [16] (setting [22]) is -0.252 (inactive) and -0.378 (inactive) and 0.479; in assay [16] (setting [23]) it was 0.554 and 0.269 and 2.37. Also, the remaining NAD in assay [17] is 10 nM (inactive). Besides, the luciferase signal in [18] was 40 AU (inactive).
`CC(=O)c1ccc(OCC(=O)N2CCCCC2)cc1`: the nuclear beta-catenin stimulation was 1.1% (inactive) in assay [6] (at 10 µM) and -0.3% in assay [6] (stimulation, at 2 µM). The insulin secretion stimulation in assay [7] was 0.25% (inactive). The viability decrease in assay [8] was 7.4% (inactive). In addition, the tube area decrease in [9] was 7% (active). Besides, the GLP1 secretion stimulation in assay [10] was 0.7% (inactive). Also, the inhibition of viability in assay [11] was -3.4% (inactive). Moreover, the viability decrease (inhibition) in [12] was -3.6% (inactive); in assay [13] it was -2.8% (inactive).
In the case of `CC12CCC(C[N+](C)(CCC[N+](C)(C)C)C1)C2(C)C` (configuration not stated), the nuclear beta-catenin stimulation was -0.5% (inactive) in assay [6] (at 10 µM) and 0% in [6] (stimulation, at 2 µM). The insulin secretion stimulation in assay [7] was -2.5% (inactive). The viability decrease in [8] was -7.9% (inactive). For the same compound, the tube area decrease in [9] is -11.3% (inactive). In addition, the GLP1 secretion stimulation in assay [10] was -3.2% (inactive). Also, the inhibition of viability in assay [11] is -7.3% (inactive). For the same compound, the figures for the viability decrease (inhibition) in assay [12] and in [13] were 7.3% (inactive) and -4% (inactive), respectively.
In the case of `Cc1cc(O)c(C)c(C)c1O`, the nuclear beta-catenin stimulation in assay [6] (at 10 µM) is 2.1% (inactive); in [6] (stimulation, at 2 µM), -0.4%. Also, in assay [7], the insulin secretion stimulation was 1.3% (inactive). Also, the viability decrease in assay [8] is 4.5% (inactive). In addition, the tube area decrease in assay [9] was -1.3% (inactive). In addition, in assay [10], the GLP1 secretion stimulation is -0.5% (inactive). Further, in [11], the inhibition of viability was -1.8% (inactive). The figures for the viability decrease (inhibition) in [12] and in assay [13] were -15.7% (inactive) and -26.1% (inactive), respectively.
On to `CCOC(=O)[C@H](CCc1ccccc1)N[C@H]1CCc2ccccc2N(CC(=O)O)C1=O`, for which the nuclear beta-catenin stimulation in assay [6] (at 10 µM) was 27.7% (inactive); in assay [6] (stimulation, at 2 µM), 2.2%. The insulin secretion stimulation in [7] is 1.1% (inactive). In addition, in assay [8], the viability decrease was -40.3% (inactive). Besides, the tube area decrease in assay [9] is 33.7% (inactive). Also, the GLP1 secretion stimulation in assay [10] is 16.1% (inactive). The inhibition of viability in [11] is 51.1% (active). Besides, the viability decrease (inhibition) in [12] was 102% (active); in [13], 44.2% (inactive). Also, in [14], the inhibition was -6.81% (inactive). Moreover, in assay [15], the red/green cell ratio (normalised) is 0.73 (inactive). For the same compound, the normalised cell number in [15] (setting [20]) stood at 1.36; in assay [15] (setting [21]), 0.98. In addition, the z-score in [16] (setting [22]) was 0.369 (inactive); in assay [16] (setting [23]) it was 0.328. In addition, the remaining NAD in assay [17] was 10 nM (inactive). The luciferase signal in assay [18] was 92 AU (inactive).
With `CC[C@H](C)C(=O)O[C@H]1C[C@@H](C)C=C2C=C[C@H](C)[C@H](CC[C@@H]3C[C@@H](O)CC(=O)O3)[C@H]21`, the inhibition in [1] is -14.6%; in assay [14], -1.21% (inactive). Further, the score in assay [2] was -1.08. In [3], this compound registered a rescue above control of -2.24. Besides, the cytochrome c release ratio in [4] came to 0.75. The inhibition of aggregation in [5] was 26.5%. Besides, the nuclear beta-catenin stimulation in [6] (at 10 µM) is 13.1% (inactive); in assay [6] (stimulation, at 2 µM), 4.2%. In addition, the insulin secretion stimulation in [7] was 6.6% (inactive). In addition, the viability decrease in assay [8] was 69.3% (active). Moreover, in assay [9], the tube area decrease was 95.5% (active). Further, the GLP1 secretion stimulation in assay [10] was 25% (active). Also, the inhibition of viability in assay [11] was 56.9% (active). Also, the viability decrease (inhibition) in assay [12] was 87% (active); in [13], 36.2% (inactive). For the same compound, the red/green cell ratio (normalised) in assay [15] was 0.98 (inactive). Further, the normalised cell number amounted to 1.39 in assay [15] (setting [20]) and 1.37 in assay [15] (setting [21]). Also, the z-score in assay [16] (setting [22]) is -0.236 and -1.19 (inactive); in assay [16] (setting [23]), 2.23 and -0.0427. For the same compound, in assay [17], the remaining NAD was 10 nM (inactive). Moreover, in [18], the luciferase signal was 60 AU (inactive).
Regarding `c1ccc(CC2=NCCN2)cc1`, the inhibition in assay [1] is 7.62%; in [14], -8.93% (inactive). The same compound displayed a score in [2] of 1.26. In addition, in [3], the rescue above control is -6.48. In addition, the cytochrome c release ratio in assay [4] was 1.14. In [5], this compound yielded an inhibition of aggregation of 87%. In addition, the nuclear beta-catenin stimulation in assay [6] (at 10 µM) is 0.4% (inactive); in [6] (stimulation, at 2 µM) it was 1%. In assay [7], the insulin secretion stimulation is -1% (inactive). Further, the viability decrease in assay [8] was -3.85% (inactive). The tube area decrease in [9] is -0.5% (inactive). Besides, the GLP1 secretion stimulation in assay [10] was 1.9% (inactive). Moreover, in assay [11], the inhibition of viability is -10.6% (inactive). In addition, the viability decrease (inhibition) was 15.1% (inactive) in [12] and 5.35% (inactive) in [13]. The red/green cell ratio (normalised) in assay [15] is 1.19 (inactive). Besides, the results for the normalised cell number in assay [15] (setting [20]) and in assay [15] (setting [21]) were 0.88 and 1.04, respectively. In addition, the z-score in [16] (setting [22]) is -0.147 (inactive) and 0.373 (inactive); in assay [16] (setting [23]) it was -0.183 and 0.131. The remaining NAD in assay [17] is 10 nM (inactive). In addition, the luciferase signal in [18] was 44 AU (inactive).
Turning to `CCC(=C(CC)c1ccc(OP(=O)(O)O)cc1)c1ccc(OP(=O)(O)O)cc1`, the nuclear beta-catenin stimulation in assay [6] (at 10 µM) is -1.3% (inactive); in [6] (stimulation, at 2 µM), 1.7%. Further, the insulin secretion stimulation in assay [7] was -1.8% (inactive). In addition, the viability decrease in [8] is -26.4% (inactive). The tube area decrease in [9] is 3.7% (inactive). Moreover, the GLP1 secretion stimulation in [10] was -1.8% (inactive). Further, in assay [11], the inhibition of viability was -0.4% (inactive). Moreover, the figures for the viability decrease (inhibition) in [12] and in assay [13] were -2.6% (inactive) and 10.2% (inactive), respectively.
